A selection: hits, their analogues and other compounds. The true share with any hit is near 4.6%.
tim10-1 inh: growth inhibitors of tim10-1 mutant yeast, primary screen, luminescence, uHTS. S. cerevisiae tim10-1 ts strain growth, BacTiter-Glo, 24 h. inhibition, % at 20 µM. 330,000 tested, 2.2% active;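 active = inhibition of at least 40%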;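 note: mutant grown at 25 °C; 0% = DMSO wells with yeast and 100% = wells holding no yeast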
TIM10 inh: growth inhibitors of isogenic TIM10 control yeast, primary screen, counter-screen for tim10-1 yeast inhibitor project, luminescence, uHTS; S. cerevisiae TIM10 strain growth, BacTiter-Glo luminescence, 24 h; inhibition, % at 10 µM; AID 463195, 2010; 330,000 tested, 1.4% active;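 active = inhibition of 40% or more at the single tested concentration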;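 note: wild-type TIM10 isogenic control strain grown at permissive 25 °C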
tim23-1 inh: growth inhibitors of tim23-1 mutant yeast, primary screen, luminescence, uHTS. AID 463212, 2010. 330,000 tested, 1.3% active. inhibition, % at 20 µM. S. cerevisiae tim23-1 growth, BacTiter-Glo luminescence, 24 h;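 active = growth inhibition of the mutant yeast at or above 50%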;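 note: temperature-sensitive mutant grown at 25 °C; plate controls were DMSO-treated mutant yeast for no effect and medium wells lacking yeast for full effect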
NLRP3 yeast inh: NALP3 inflammasome inhibitors in reconstituted yeast, primary screen, luminescence, uHTS; Yeast reconstituted NLRP3/ASC/caspase-1, beta-gal luminescence, 24 h; inhibition, % at 10 µM; 330,000 tested, 0.39% active; AID 2825, 2010;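 active = inhibition of 50% or more; inactive = inhibition below 50%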;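 note: plate controls were induced DMSO wells for no effect and uninduced yeast grown without galactose for full effect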
SKKanGAS inh: S. pyogenes SKKanGAS growth inhibitors in kanamycin, primary screen, streptokinase expression inhibitor project, SKKanGAS strain, BacTiter-Glo luminescence; 6 h; inhibition, % at 7.5 µM; 300,000 tested, 1.3% active; AID 1662, 2009;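 active = mean replicate score, as percent of positive control median, at least 50; inconclusive = mean below 50 but one replicate at or above 50; inactive = mean and every replicate below 50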;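 note: strain carries kanamycin resistance gene driven by streptokinase promoter and grows in 40 µg/ml kanamycin; loss of luminescence reflects streptokinase promoter inhibition or plain growth inhibition; 0% = median of DMSO wells and 100% = positive control at its reference dose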
TIM10 conf: growth inhibitors of wild-type TIM10 yeast, confirmation, counter-screen for tim10-1 synthetic lethality project, single concentration, luminescence, S. cerevisiae | shares compounds with TIM10 inh | S. cerevisiae tim10 strain growth, BacTiter-Glo luminescence, 24 h | inhibition, % at 10 µM | 4,600 tested, 63% active | AID 463215, 2010;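 active = inhibition of yeast growth at or above a set limit in either of two replicates at 10 µM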;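 note: this counterscreen used the strain with wild-type TIM10; 0% = yeast with DMSO and 100% = medium wells lacking yeast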
The depositor's hits bear a star; ? = inconclusive; . = no result shown.

SMILES	tim10-1 inh	TIM10 inh	tim23-1 inh	NLRP3 yeast inh	SKKanGAS inh	TIM10 conf
O=c1[nH]c(NNC(=S)NC2CCCCC2)nc2c1C1(CCCC1)Cc1ccccc1-2	28.8	40.6*	40.0	0.7	74.4*	32.5*
O=C(Nc1ccc(NC(=O)c2ccncc2)cc1)c1ccncc1	6.0	6.6	8.6	4.0	-4.1	.
CN(c1ccccc1)S(=O)(=O)c1ccc(NC(=S)NC(=O)C2CC2)cc1	31.8	41.2*	33.7	-4.2	4.9	-3.4
O=C(Nc1nc2c(Cl)c(Cl)ccc2s1)C1CC1	10.6	19.2	1.2	43.1	1.5	.
O=C(OCCNc1ncc(C(F)(F)F)cc1Cl)c1ccc(S(=O)(=O)N2CCOCC2)cc1	20.3	21.1	19.2	7.6	-1.6	.
Cc1cc(C)n(-c2nc(NCCO)c3c4c(sc3n2)CCCC4)n1	35.9	24.9	49.1	1.1	-3.9	.
NC(=O)CC(NC(=O)c1cccc(Br)c1)c1ccc(NCCN2CCOCC2)c([N+](=O)[O-])c1 (centres undefined)	7.3	42.8*	-5.3	-3.6	-2.1	-11.6
CCc1ccccc1NC(=S)N(Cc1cccs1)C1CCCC1	34.2	40.1*	10.9	-14.4	7.7	15.3
O=C1CN(C(=O)CSc2ccccn2)c2ccccc2N1	10.8	1.6	13.8	7.6	.	.
O=C(OCC#CCSc1nnc(-c2ccc([N+](=O)[O-])cc2)o1)c1cccs1	36.2	41.3*	22.4	14.9	3.1	33.5*
CCOc1ccc(N2C(=O)/C(=C/c3ccccn3)SC2=S)cc1	6.1	14.9	6.5	9.5	-1.9	.
O=C(Nc1ccc(N2CCOCC2)cc1)c1cc(-n2cnnc2)ccc1Cl	-15.0	96.5*	-17.7	5.9	0.2	-8.7
COc1ccc(Br)cc1CNC(=O)Nc1cccs1	29.3	50.8*	13.2	7.7	1.9	38.6*
Cc1nnsc1C(=O)N1CCCC(Nc2ccc(F)c(F)c2)C1 (centres undefined)	-5.3	-6.6	-4.7	4.2	-3.7	.
CCCCN1CC(=O)N2[C@H](c3ccc(Cl)cc3)[C@@H]3C(=O)N(CC)C(=O)[C@@H]3[C@]2(C)C1=O	-1.0	52.6*	-10.3	15.3	-2.9	-7.4
C/C(=N\OCC(=O)N/N=C/c1ccc(C)cc1O)c1cccs1	18.5	52.7*	17.8	12.8	32.6	25.7
Cc1ccc(N=Cc2cc(Cc3ccccc3Cl)cc([N+](=O)[O-])c2O)c(O)c1	36.2	52.4*	39.9	19.8	?	34.2*
Cc1ccnc(NC(=O)c2cc([N+](=O)[O-])cc([N+](=O)[O-])c2)c1	13.4	26.1	24.8	14.4	-2.0	.
COc1ccc(C(=O)NCCS(=O)(=O)NC2CCCC2)cc1	-2.3	40.5*	5.9	22.6	3.8	2.6
Cc1cc(N=NC(=O)c2ccccc2)ccc1O	5.2	1.8	3.1	14.2	.	.
CN1CCN(CCCNC(=O)c2ccc(/C=C3\Sc4ccccc4N(Cc4ccc(F)cc4)C3=O)cc2)CC1	.	.	.	.	14.9	.
CCOc1ccc(Cl)cc1S(=O)(=O)N1CCCC1	19.0	-7.3	-3.7	5.5	0.3	.
CCOC(=O)N/N=C/c1c(C)c(C(=O)c2ccc(F)cc2)n2ccccc12	39.7	43.6*	37.2	24.8	13.4	32.4*
C[C@H](CO)N1C[C@H](C)[C@@H](CN(C)S(=O)(=O)c2ccccc2)Oc2ccc(NC(=O)CCC(F)(F)F)cc2C1=O	2.0	-5.2	-5.6	0.7	.	.
CC1CN(S(=O)(=O)c2cccc(C(=O)OC(C)C(=O)NC3CCCCC3C)c2)CC(C)O1 (centres undefined)	15.9	21.9	12.4	2.4	-4.9	.
SMILES	tim10-1 inh	TIM10 inh	tim23-1 inh	NLRP3 yeast inh	SKKanGAS inh	TIM10 conf
COc1ccc(C(=O)Nc2ccccc2C(=O)Nc2cc(C)ccn2)cc1	30.1	43.0*	49.9	25.3	12.0	44.5*
Cc1[nH]nc(N=CC2=C(O)CC(c3ccco3)CC2=O)c1-c1ccc(Cl)cc1 (centres undefined)	25.4	21.2	27.0	2.8	13.5	.
CC(=O)c1cc2c(cc1N/C(=N/S(=O)(=O)c1ccc(C)cc1)c1ccccc1)OCO2	25.7	42.7*	30.4	15.0	-7.2	2.1
CCn1nnc2cc(C(=O)N3CCC(C(=O)OC)CC3)ccc21	3.8	0.6	10.1	2.9	.	.
CC(C)C(OC(=O)c1cc2sccc2n1C)C(=O)NCC1CCCO1 (centres undefined)	10.4	3.4	15.7	19.7	-3.6	.
O=S(=O)(c1ccc2nc(-c3ccccc3)[nH]c2c1)N1CCN(c2cccc(Cl)c2)CC1	14.6	22.9	14.8	29.2	4.3	.
O=C(ONc1ccc(N=NC(=O)c2ccccc2O)cc1)c1ccccc1	39.4	41.9*	38.0	21.3	6.9	8.0
N#CC1(NC(=O)COc2ccc(C(N)=O)cc2)CCCC1	2.7	14.0	1.7	6.4	.	.
Cn1c(=O)n(C)c2cc(/C=C(/C#N)C(=O)NCc3ccco3)ccc21	33.5	43.4*	21.0	3.6	0.4	36.7*
O=C(O)C1Sc2[nH]c(=O)sc2C2c3cc(Br)ccc3OC(=O)C12 (centres undefined)	22.4	43.6*	29.8	7.3	2.2	33.2*
CCCn1nc(C(=O)NNC(=O)c2cccc(S(=O)(=O)NC(C)C)c2)c2ccccc2c1=O	-4.7	-1.9	-3.5	7.7	-4.0	.
O=C(CSCc1ccc(Cl)cc1)Nc1ccc(S(=O)(=O)N2CCCCCC2)cc1	35.1	41.0*	39.5	14.4	1.5	-22.9
COC(=O)c1c(NC(=O)Cc2ccccc2)sc2c1CC(C)(C)NC2(C)C	10.7	7.4	5.5	12.9	4.9	.
CCN1C(=O)C(=Cc2cccc(OC)c2Oc2ccc([N+](=O)[O-])cc2[N+](=O)[O-])SC1=S	24.5	43.7*	42.4	14.7	8.8	6.2
COc1ccc(S(=O)(=O)n2c([N+](=O)[O-])cnc2C)c(C)c1C	-2.9	-7.1	10.4	20.2	-0.1	.
COc1ccc(/C=N/NC(=O)CNC(=O)c2ccncc2)cc1OC	12.1	-3.5	7.4	6.3	0.7	.
CCCn1c(N)c(C(=O)CN2CCN(S(=O)(=O)c3cccc(Cl)c3)CC2)c(=O)[nH]c1=O	-8.4	4.6	-10.9	15.3	.	.
O=C(N/N=C/c1ccc(Cl)cc1Cl)c1ccncc1	4.9	-5.2	14.1	13.5	-1.1	.
COc1ccc(/C=N/Nc2ncnc3scc(-c4ccccc4)c23)cc1OC	31.8	57.9*	26.2	7.3	-5.0	43.8*
CC1CC(C)CN(C(=O)COC(=O)COc2ccccc2C#N)C1 (centres undefined)	-3.6	-5.2	-1.1	5.3	.	.
CNc1nc(NN)nc(Nc2ccccc2)n1	15.6	95.9*	-1.9	19.6	26.6	6.3
CC(=O)N1CCN(S(=O)(=O)c2cccc(C(=O)OCc3ccc(C(C)(C)C)cc3)c2)CC1	39.5	12.9	23.5	8.7	.	.
CCOC(=O)NC(=S)Nc1ccc(C(C)(C)C)cc1Br	38.3	49.5*	45.5	21.0	9.2	38.6*
